# According to PubChem BioAssay (EPA / NIEHS):
# Active and inactive are the calls of the source. Rule for the calls: active = hit-call score of the fitted dose curve at least 0.9, where 1 is the maximum; inactive = score below 0.9.
# What was measured:
# [1] = read-out: Cyclin D1 (CCND1), CCND1 (gene 595); assay: LTEA_HepaRG_CCND1: Life Technologies and Expression Analysis (LTEA) Assay for Cyclin D1 (CCND1) using HepaRG (AID 2283451); conditions: mRNA level, 48 h; actives raise or lower the signal;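 for AC50: differentiated human HepaRG liver cells in serum-free induction medium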
# Method in brief: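 Expression of CCND1 was quantified by qRT-PCR on Fluidigm arrays using ACTB, GAPDH and POLR2A as reference genes. HepaRG cultures, plated 48 h beforehand, were dosed for 48 h at up to 100 uM (half-log, 8 points) in 0.5% DMSO.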
# [2] = read-out: catalase (CAT), CAT (gene 847); assay: LTEA_HepaRG_CAT: Life Technologies and Expression Analysis (LTEA) Assay for catalase (CAT) using HepaRG (AID 2283452); conditions: mRNA level, 48 h; actives raise or lower the signal
# Method in brief: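 HepaRG cells in serum-free induction medium, 0.5% DMSO vehicle, exposed 48 h in duplicate over 8 half-log concentrations from 100 uM. CAT mRNA measured by qRT-PCR, normalized to ACTB, GAPDH, POLR2A; bidirectional fit versus DMSO.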
# [3] = read-out: flavin-containing dimethylaniline monooxygenases 3 (FMO3), FMO3 (gene 2328); assay: LTEA_HepaRG_FMO3: Life Technologies and Expression Analysis (LTEA) Assay for flavin-containing dimethylaniline monooxygenases 3 (FMO3) using HepaRG (AID 2283453); conditions: mRNA level, 48 h; actives raise or lower the signal;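 for AC50: differentiated human HepaRG liver cells in serum-free induction medium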
# Method in brief: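 FMO3 transcript quantified by TaqMan qRT-PCR against three housekeeping genes after 48 h chemical exposure of HepaRG cells. Eight-point half-log series, top 100 uM, 0.5% DMSO vehicle; phenobarbital 1mM induction control; up- or down-regulation fitted.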
# [4] = read-out: Cytochrome P450 (CYP1A1), CYP1A1 (gene 1543); assay: LTEA_HepaRG_CYP1A1: Life Technologies and Expression Analysis (LTEA) Assay for Cytochrome P450 (CYP1A1) using HepaRG (AID 2283454); conditions: mRNA level, 48 h; actives raise or lower the signal
# Method in brief: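 CYP1A1 transcript levels measured by Fluidigm qRT-PCR against three housekeeping genes, 48 h after chemical dosing of human HepaRG cells (highest concentration 100 uM, half-log steps, 0.5% DMSO vehicle). Gain or loss of signal fitted relative to DMSO.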
# [5] = read-out: CFLAR gene, CFLAR (gene 8837); assay: LTEA_HepaRG_CFLAR: Life Technologies and Expression Analysis (LTEA) Assay for CFLAR gene using HepaRG (AID 2283455); conditions: mRNA level, 48 h; actives raise or lower the signal
# Method in brief: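 qRT-PCR read-out (Fluidigm/TaqMan) of CFLAR mRNA, normalized to three housekeeping genes, in differentiated human HepaRG cells after 48 h chemical exposure; 8-point half-log series from 100 uM in 0.5% DMSO; bidirectional curve fitting versus DMSO.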
# [6] = read-out: growth arrest and DNA damage 45 (GADD45A), GADD45A (gene 1647); assay: LTEA_HepaRG_GADD45A: Life Technologies and Expression Analysis (LTEA) Assay for growth arrest and DNA damage 45 (GADD45A) using HepaRG (AID 2283458); conditions: mRNA level, 48 h; actives raise or lower the signal
# Method in brief: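 GADD45A expression was measured by TaqMan qRT-PCR against three housekeeping genes (ACTB, GAPDH, POLR2A) after 48 h treatment of HepaRG cells. Eight-point half-log series up to 100 uM in 0.5% DMSO, run in duplicate.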
# [7] = read-out: Forkhead box O3 (FOXO3), FOXO3 (gene 2309); assay: LTEA_HepaRG_FOXO3: Life Technologies and Expression Analysis (LTEA) Assay for Forkhead box O3 (FOXO3) using HepaRG (AID 2283459); conditions: mRNA level, 48 h; actives raise or lower the signal
# Method in brief: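 qRT-PCR readout of FOXO3 transcript, normalized to three housekeeping genes (ACTB, GAPDH, POLR2A); gain or loss fitted against 0.5% DMSO vehicle. HepaRG cells, 48 h chemical exposure, 8-point half-log series, top 100 uM.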
# [8] = read-out: ABC Transporter (ABCB1), ABCB1 (gene 5243); assay: LTEA_HepaRG_ABCB1: Life Technologies and Expression Analysis (LTEA) Assay for ABC Transporter (ABCB1) using HepaRG (AID 2283460); conditions: mRNA level, 48 h; actives raise or lower the signal
# Method in brief: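 HepaRG, 48 h exposure, 8-pt half-log series from 100 uM, 0.5% DMSO vehicle, duplicates. Readout: ABCB1 transcript by Fluidigm TaqMan qRT-PCR, housekeeping-normalized; bidirectional curve fit vs DMSO baseline.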
# [9] = read-out: growth arrest and DNA damage 45 (GADD45B), GADD45B (gene 4616); assay: LTEA_HepaRG_GADD45B: Life Technologies and Expression Analysis (LTEA) Assay for growth arrest and DNA damage 45 (GADD45B) using HepaRG (AID 2283461); conditions: mRNA level, 48 h; actives raise or lower the signal
# Method in brief: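 Transcript level quantified by Fluidigm TaqMan qRT-PCR with three housekeeping genes for normalization, analyzed for up- or down-regulation against 0.5% DMSO. HepaRG cultures dosed 48 h at eight half-log concentrations up to 100 uM, duplicates.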
# [10] = read-out: ABC Transporter (ABCC3), ABCC3 (gene 8714); assay: LTEA_HepaRG_ABCC3: Life Technologies and Expression Analysis (LTEA) Assay for ABC Transporter (ABCC3) using HepaRG (AID 2283462); conditions: mRNA level, 48 h; actives raise or lower the signal
# Method in brief: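 Transcript level by TaqMan qRT-PCR, normalised to three housekeeping genes, fitted in both directions relative to vehicle. Chemicals tested in duplicate at eight half-log concentrations up to 100 uM for 48 h on HepaRG cells (0.5% DMSO).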
# [11] = read-out: ABC Transporter (ABCB11), ABCB11 (gene 8647); assay: LTEA_HepaRG_ABCB11: Life Technologies and Expression Analysis (LTEA) Assay for ABC Transporter (ABCB11) using HepaRG (AID 2283463); conditions: mRNA level, 48 h; actives raise or lower the signal
# Method in brief: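 HepaRG, 48 h exposure, 8-pt half-log CRC top 100 uM, 0.5% DMSO vehicle, duplicates. Readout: TaqMan qRT-PCR of ABCB11 mRNA, housekeeping-normalized (ACTB/GAPDH/POLR2A). Bidirectional fit vs DMSO baseline.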
# [12] = read-out: ABC Transporter (ABCC2), ABCC2 (gene 1244); assay: LTEA_HepaRG_ABCC2: Life Technologies and Expression Analysis (LTEA) Assay for ABC Transporter (ABCC2) using HepaRG (AID 2283464); conditions: mRNA level, 48 h; actives raise or lower the signal
# Method in brief: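 Endpoint is ABCC2 transcript level from qRT-PCR, normalized to three housekeeping genes and fitted bidirectionally relative to DMSO. Human HepaRG cells received test chemical for 48 h at up to 100 uM (8 points, half-log steps, 0.5% DMSO), duplicate wells.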
# [13] = read-out: Broad substrate specificity ATP-binding cassette transporter ABCG2 (Homo sapiens) (UniProt Q9UNQ0); assay: LTEA_HepaRG_ABCG2: Life Technologies and Expression Analysis (LTEA) Assay for ABC Transporter (ABCG2) using HepaRG (AID 2283465); conditions: mRNA level, 48 h; actives raise or lower the signal
# Method in brief: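 HepaRG, 48 h exposure, 8-pt half-log series from 100 uM, 0.5% DMSO vehicle, duplicates. Readout: ABCG2 transcript by qRT-PCR (Fluidigm array), housekeeping-normalized; bidirectional curve fit relative to DMSO baseline.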
# [14] = read-out: ATP-citrate lyase (ACLY), ACLY (gene 47); assay: LTEA_HepaRG_ACLY: Life Technologies and Expression Analysis (LTEA) Assay for ATP-citrate lyase (ACLY) using HepaRG (AID 2283466); conditions: mRNA level, 48 h; actives raise or lower the signal
# Method in brief: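 qRT-PCR readout of ACLY transcript after 48 h chemical treatment of HepaRG cells; expression normalized to three housekeeping genes. Eight-point half-log series, highest 100 uM, 0.5% DMSO vehicle. Gain or loss fitted against DMSO baseline.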
# [15] = read-out: Peroxisomal acyl-coenzyme A oxidase 1 (ACOX1) gene, ACOX1 (gene 51); assay: LTEA_HepaRG_ACOX1: Life Technologies and Expression Analysis (LTEA) Assay for Peroxisomal acyl-coenzyme A oxidase 1 (ACOX1) gene using HepaRG (AID 2283467); conditions: mRNA level, 48 h; actives raise or lower the signal
# Method in brief: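 HepaRG, 48 h chemical exposure, 8-pt half-log series from 100 uM top, 0.5% DMSO vehicle, duplicates. Readout: ACOX1 mRNA by Fluidigm qRT-PCR, housekeeping-normalized; bidirectional fit vs DMSO baseline.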
# [16] = read-out: Alkaline Phosphatase, Placental (ALPP) gene, ALPP (gene 250); assay: LTEA_HepaRG_ALPP: Life Technologies and Expression Analysis (LTEA) Assay for Alkaline Phosphatase, Placental (ALPP) gene using HepaRG (AID 2283468); conditions: mRNA level, 48 h; actives raise or lower the signal;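 for AC50: differentiated human HepaRG liver cells in serum-free induction medium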
# Method in brief: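 ALPP transcript level, measured by qRT-PCR and normalized to three housekeeping genes (ACTB, GAPDH, POLR2A), after 48 h dosing of differentiated HepaRG in serum-free induction medium. Top concentration 100 uM with half-log dilutions (8 points, 0.5% DMSO, duplicates); bidirectional fitting relative to DMSO.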
# [17] = read-out: Bcl-2 (BAD) gene, BAD (gene 572); assay: LTEA_HepaRG_BAD: Life Technologies and Expression Analysis (LTEA) Assay for Bcl-2 (BAD) gene using HepaRG (AID 2283469); conditions: mRNA level, 48 h; actives raise or lower the signal
# Method in brief: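 HepaRG, 48 h exposure, 8-pt half-log curve from 100 uM in 0.5% DMSO, duplicates. Readout: TaqMan qRT-PCR for BAD mRNA, housekeeping-normalised (ACTB/GAPDH/POLR2A); gain or loss fitted against DMSO baseline.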
# [18] = read-out: Bcl-2 (BAX) gene, BAX (gene 581); assay: LTEA_HepaRG_BAX: Life Technologies and Expression Analysis (LTEA) Assay for Bcl-2 (BAX) gene using HepaRG (AID 2283470); conditions: mRNA level, 48 h; actives raise or lower the signal
# Method in brief: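 Gene expression measured by Fluidigm qRT-PCR with three housekeeping genes for normalisation. HepaRG cells, plated 48 h beforehand, treated 48 h at up to 100 uM (8-point, half-log) in 0.5% DMSO. Bidirectional fitting versus DMSO.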
# [19] = read-out: Forkhead box O1 (FOXO1), FOXO1 (gene 2308); assay: LTEA_HepaRG_FOXO1: Life Technologies and Expression Analysis (LTEA) Assay for Forkhead box O1 (FOXO1) using HepaRG (AID 2283456); conditions: mRNA level, 48 h; actives raise or lower the signal
# Method in brief: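 HepaRG, 48 h exposure, 8-pt half-log series from 100 uM in 0.5% DMSO, duplicates; Fluidigm qRT-PCR mRNA, housekeeping-normalised; bidirectional fit vs DMSO baseline.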
# [20] = CEETOX_H295R_TESTO: CeeTox H295R High-throughput Steroidogenesis Assay for Testosterone (TESTO) (AID 2283457); conditions: actives raise or lower the signal
# Method in brief: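 Testosterone secreted into the medium over 48 h by H295R cells (maximum passage 10) was quantified by LC-MS/MS after MTBE extraction. Fitted in both directions against DMSO, with concentrations diluted until MTT viability was ≥70%.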
# Sequence of Broad substrate specificity ATP-binding cassette transporter ABCG2 (Homo sapiens) (Q9UNQ0 whole entry, looked up): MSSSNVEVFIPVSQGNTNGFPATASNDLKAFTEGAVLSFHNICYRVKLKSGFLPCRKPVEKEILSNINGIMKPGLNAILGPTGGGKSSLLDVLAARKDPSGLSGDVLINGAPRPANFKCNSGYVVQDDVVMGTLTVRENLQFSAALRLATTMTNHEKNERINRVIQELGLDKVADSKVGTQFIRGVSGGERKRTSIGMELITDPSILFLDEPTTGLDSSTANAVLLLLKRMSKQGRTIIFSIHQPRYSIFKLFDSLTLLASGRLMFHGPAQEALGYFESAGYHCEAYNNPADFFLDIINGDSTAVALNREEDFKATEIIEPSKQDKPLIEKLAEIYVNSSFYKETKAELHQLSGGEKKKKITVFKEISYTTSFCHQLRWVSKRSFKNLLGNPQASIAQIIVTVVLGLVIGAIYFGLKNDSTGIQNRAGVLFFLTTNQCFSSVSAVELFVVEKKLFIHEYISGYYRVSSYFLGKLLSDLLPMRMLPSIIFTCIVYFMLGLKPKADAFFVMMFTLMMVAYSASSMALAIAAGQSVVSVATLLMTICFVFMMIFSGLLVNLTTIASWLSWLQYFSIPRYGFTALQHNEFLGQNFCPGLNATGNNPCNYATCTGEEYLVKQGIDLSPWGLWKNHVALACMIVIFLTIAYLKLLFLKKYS
compound,measurement,setting,value
CCOc1cc(Oc2ccc(C(F)(F)F)cc2Cl)ccc1[N+](=O)[O-],outcome,[1],inactive
same,AC50,[2],36.2 µM (active)
same,AC50,[3],50 µM (active)
same,AC50,[4],9.84 µM (active)
same,outcome,[5],inactive
same,outcome,[6],inactive
same,outcome,[7],inactive
same,outcome,[8],inactive
same,outcome,[9],inactive
same,outcome,[10],inactive
same,AC50,[11],19.1 µM (active)
same,outcome,[12],inactive
same,AC50,[13],9.39 µM (active)
same,outcome,[14],inactive
same,AC50,[15],50 µM (active)
same,AC50,[16],40.3 µM (active)
same,outcome,[17],inactive
same,outcome,[18],inactive
N#CC(CCc1ccc(Cl)cc1)(Cn1cncn1)c1ccccc1 (centres undefined),AC50,[1],71.5 µM (active)
same,AC50,[2],54.5 µM (active)
same,AC50,[3],72.9 µM (active)
same,AC50,[4],9.8 µM (active)
same,outcome,[5],inactive
same,AC50,[19],77.8 µM (active)
same,outcome,[20],inactive
same,AC50,[6],74.7 µM (active)
same,outcome,[7],inactive
same,outcome,[8],inactive
same,AC50,[10],12.5 µM (active)
same,AC50,[11],72.3 µM (active)
same,AC50,[12],50 µM (active)
same,AC50,[13],50 µM (active)
same,AC50,[15],34.3 µM (active)
same,AC50,[16],21.9 µM (active)
same,outcome,[17],inactive
same,AC50,[18],68 µM (active)
COc1cnc(OC)n2nc(NS(=O)(=O)c3c(OCC(F)F)cccc3C(F)(F)F)nc12,outcome,[1],inactive
same,outcome,[2],inactive
same,outcome,[3],inactive
same,AC50,[4],32.8 µM (active)
same,outcome,[5],inactive
same,outcome,[19],inactive
same,outcome,[6],inactive
same,outcome,[7],inactive
same,AC50,[8],23.3 µM (active)
same,outcome,[9],inactive
same,outcome,[10],inactive
same,outcome,[11],inactive
same,outcome,[12],inactive
same,outcome,[13],inactive
same,outcome,[14],inactive
same,outcome,[15],inactive
same,outcome,[16],inactive
same,outcome,[17],inactive
same,outcome,[18],inactive
CCON=C(CC)C1=C(O)CC(c2c(C)cc(C)cc2C)CC1=O (centres undefined),outcome,[1],inactive
same,outcome,[2],inactive
same,outcome,[3],inactive
same,outcome,[4],inactive
same,outcome,[5],inactive
same,outcome,[20],inactive
same,outcome,[6],inactive
same,outcome,[7],inactive
same,AC50,[8],50 µM (active)
same,outcome,[9],inactive
same,outcome,[10],inactive
same,outcome,[11],inactive
same,AC50,[12],50 µM (active)
same,outcome,[15],inactive
same,outcome,[16],inactive
same,outcome,[17],inactive
same,outcome,[18],inactive
COC(=O)C(C)Oc1ccc(Oc2ccc(Cl)cc2Cl)cc1 (centres undefined),outcome,[1],inactive
same,outcome,[2],inactive
same,outcome,[3],inactive
same,AC50,[4],38.3 µM (active)
same,outcome,[5],inactive
same,AC50,[19],13.7 µM (active)
same,outcome,[6],inactive
same,outcome,[7],inactive
same,outcome,[8],inactive
same,outcome,[10],inactive
same,AC50,[11],45.7 µM (active)
same,outcome,[12],inactive
same,outcome,[13],inactive
same,AC50,[15],21.7 µM (active)
same,outcome,[16],inactive
same,outcome,[17],inactive
same,outcome,[18],inactive
